In publication PMC7862700, “An all-to-all approach to the identification of sequence-specific readers for epigenetic DNA modifications on cytosine” one finds binding signal data, which are given here for one sequence.

Holding throughout (assay): DAPPL (digital affinity profiling via proximity ligation, sequencing); 10 mM Tris-HCl pH 7.5, 50 mM NaCl, 1 mM DTT, 4% glycerol, room temperature, 30 min; GST-TFs on glutathione beads, 16-mer random dsDNA library, 0.1% formaldehyde crosslink after washing; high values mean tight binding
The target of experiment [1] is T1, FEV (Homo sapiens, UniProt Q99581 1-238).
T1 sequence: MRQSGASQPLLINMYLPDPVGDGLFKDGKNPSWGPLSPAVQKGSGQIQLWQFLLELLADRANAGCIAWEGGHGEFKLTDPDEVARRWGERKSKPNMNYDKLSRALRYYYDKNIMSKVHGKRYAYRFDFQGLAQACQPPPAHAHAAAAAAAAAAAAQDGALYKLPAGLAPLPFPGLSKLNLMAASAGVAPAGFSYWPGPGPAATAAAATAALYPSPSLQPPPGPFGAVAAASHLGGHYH
The note with it: protein: recombinant; tags: N-terminal GST; dsDNA, one strand shown. In outline:
(§1)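 Human transcription factors were made in yeast as GST fusions, captured on glutathione beads and barcoded with DNA. With a tag-only sample included, the pool was incubated with 200 nmole of a random double-stranded 16-mer DNA library in Tris/NaCl/DTT/glycerol buffer at room temperature for 30 min, then crosslinked with 0.1% formaldehyde after washing, ligated by proximity, amplified and sequenced. For binding signal, each hexamer's read frequency for a factor is divided by its frequency for the tag-only sample.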

Experiment [2] deals with ETV5 (Homo sapiens, UniProt P41161 1-510). The note with it: protein: recombinant; tags: N-terminal GST; dsDNA, one strand shown. In outline:
as §1

Experiment [3] concerns the target HSF1 (Homo sapiens, UniProt Q00613 1-529). The note with it: protein: recombinant; tags: N-terminal GST; chain copies: 3; dsDNA, one strand shown. In outline: as §1
The target in experiment [4] is T2, SPIC (Homo sapiens, UniProt Q8N5J4 1-248).
T2 sequence: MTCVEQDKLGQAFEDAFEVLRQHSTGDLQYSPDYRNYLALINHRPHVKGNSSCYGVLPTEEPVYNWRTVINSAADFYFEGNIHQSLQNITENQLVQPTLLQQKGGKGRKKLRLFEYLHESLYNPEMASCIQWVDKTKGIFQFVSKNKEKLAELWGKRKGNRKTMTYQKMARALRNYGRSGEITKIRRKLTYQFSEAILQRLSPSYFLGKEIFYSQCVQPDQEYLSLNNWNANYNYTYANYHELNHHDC
The note with it: protein: recombinant; tags: N-terminal GST; dsDNA, one strand shown. In outline:
as §1

Experiment [5] has as its target ELF4 (Homo sapiens, UniProt Q99607 1-663). The note with it: protein: recombinant; tags: N-terminal GST; dsDNA, one strand shown. Summed up:
as §1

For experiment [6], the target named is T3, ELK4 (Homo sapiens, UniProt P28324-2 1-405).
T3 sequence: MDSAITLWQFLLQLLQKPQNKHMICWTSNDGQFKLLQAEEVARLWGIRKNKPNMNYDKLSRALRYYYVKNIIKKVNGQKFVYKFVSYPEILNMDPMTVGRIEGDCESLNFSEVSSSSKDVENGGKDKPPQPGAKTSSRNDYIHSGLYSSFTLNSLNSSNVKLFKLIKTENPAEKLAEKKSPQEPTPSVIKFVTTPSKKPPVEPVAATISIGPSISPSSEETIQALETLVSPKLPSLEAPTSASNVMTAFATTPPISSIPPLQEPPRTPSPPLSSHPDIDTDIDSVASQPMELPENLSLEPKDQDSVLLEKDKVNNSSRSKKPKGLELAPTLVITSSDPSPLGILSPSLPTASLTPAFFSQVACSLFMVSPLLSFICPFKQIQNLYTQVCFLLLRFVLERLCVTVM
The note with it: protein: recombinant; tags: N-terminal GST; dsDNA, one strand shown. In outline: as §1

Experiment [7] addresses T4, ETV2 (Homo sapiens, UniProt O00321 1-342).
T4 sequence: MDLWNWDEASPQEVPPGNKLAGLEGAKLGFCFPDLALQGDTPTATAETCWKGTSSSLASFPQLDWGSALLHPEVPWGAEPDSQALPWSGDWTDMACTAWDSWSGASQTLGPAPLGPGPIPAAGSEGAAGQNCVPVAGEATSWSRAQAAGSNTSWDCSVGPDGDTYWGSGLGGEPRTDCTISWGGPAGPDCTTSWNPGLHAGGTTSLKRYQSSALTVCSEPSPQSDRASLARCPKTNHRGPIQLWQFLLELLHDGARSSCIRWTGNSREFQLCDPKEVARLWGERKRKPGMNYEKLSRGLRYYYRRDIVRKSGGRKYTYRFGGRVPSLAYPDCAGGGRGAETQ
The following applies: protein: recombinant; tags: N-terminal GST; dsDNA, one strand shown. Summed up:
as §1

The target of experiment [8] is T5, ELF3 (Homo sapiens, UniProt P78545 1-371).
T5 sequence: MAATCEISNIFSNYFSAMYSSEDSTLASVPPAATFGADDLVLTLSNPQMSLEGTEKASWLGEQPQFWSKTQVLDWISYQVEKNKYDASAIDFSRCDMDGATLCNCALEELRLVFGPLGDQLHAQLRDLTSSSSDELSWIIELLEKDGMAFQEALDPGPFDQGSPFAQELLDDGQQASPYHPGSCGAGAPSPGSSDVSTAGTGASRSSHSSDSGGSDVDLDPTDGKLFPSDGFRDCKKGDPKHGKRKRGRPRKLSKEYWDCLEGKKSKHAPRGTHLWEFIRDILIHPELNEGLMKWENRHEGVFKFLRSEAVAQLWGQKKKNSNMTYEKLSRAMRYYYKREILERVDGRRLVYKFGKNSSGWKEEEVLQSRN
The following applies: protein: recombinant; tags: N-terminal GST; dsDNA, one strand shown. Summed up:
as §1

For experiment [9], the target named is CRX (Homo sapiens, UniProt O43186 1-299). The note with it: protein: recombinant; tags: N-terminal GST; dsDNA, one strand shown. Summed up: as §1
Chain of CRX (O43186 whole entry): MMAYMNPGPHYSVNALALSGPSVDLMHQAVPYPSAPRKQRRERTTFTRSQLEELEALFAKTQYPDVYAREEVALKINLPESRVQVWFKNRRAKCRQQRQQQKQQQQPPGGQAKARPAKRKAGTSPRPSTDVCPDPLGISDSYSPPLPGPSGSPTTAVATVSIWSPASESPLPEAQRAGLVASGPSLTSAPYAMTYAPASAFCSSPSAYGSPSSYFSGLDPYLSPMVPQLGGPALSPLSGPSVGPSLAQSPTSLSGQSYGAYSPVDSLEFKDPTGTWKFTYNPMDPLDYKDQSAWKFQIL
Experiment [10] concerns the target ETV1 (Homo sapiens, UniProt P50549 1-477). The following applies: protein: recombinant; tags: N-terminal GST; dsDNA, one strand shown. Summed up:
as §1

In experiment [11] the target is T6, ERF (Homo sapiens, UniProt P50548 1-548).
T6 sequence: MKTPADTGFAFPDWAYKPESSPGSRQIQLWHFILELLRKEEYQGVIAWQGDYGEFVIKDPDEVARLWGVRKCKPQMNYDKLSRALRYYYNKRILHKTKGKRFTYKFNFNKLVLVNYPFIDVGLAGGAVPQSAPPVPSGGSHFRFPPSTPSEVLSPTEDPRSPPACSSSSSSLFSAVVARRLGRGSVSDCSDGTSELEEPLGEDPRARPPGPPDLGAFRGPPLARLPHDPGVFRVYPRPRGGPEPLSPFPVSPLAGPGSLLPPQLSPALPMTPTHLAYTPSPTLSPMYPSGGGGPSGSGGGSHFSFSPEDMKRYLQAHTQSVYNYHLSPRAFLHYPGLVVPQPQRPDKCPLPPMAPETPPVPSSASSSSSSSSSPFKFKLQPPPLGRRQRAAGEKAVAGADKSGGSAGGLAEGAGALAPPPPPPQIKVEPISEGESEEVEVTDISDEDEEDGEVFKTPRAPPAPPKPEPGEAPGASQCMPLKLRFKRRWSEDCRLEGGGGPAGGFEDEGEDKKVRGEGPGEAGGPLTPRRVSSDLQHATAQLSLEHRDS
The note with it: protein: recombinant; tags: N-terminal GST; dsDNA, one strand shown. Summed up: as §1

For experiment [12], the target named is T7, ETV3L (Homo sapiens, UniProt Q6ZN32 1-361).
T7 sequence: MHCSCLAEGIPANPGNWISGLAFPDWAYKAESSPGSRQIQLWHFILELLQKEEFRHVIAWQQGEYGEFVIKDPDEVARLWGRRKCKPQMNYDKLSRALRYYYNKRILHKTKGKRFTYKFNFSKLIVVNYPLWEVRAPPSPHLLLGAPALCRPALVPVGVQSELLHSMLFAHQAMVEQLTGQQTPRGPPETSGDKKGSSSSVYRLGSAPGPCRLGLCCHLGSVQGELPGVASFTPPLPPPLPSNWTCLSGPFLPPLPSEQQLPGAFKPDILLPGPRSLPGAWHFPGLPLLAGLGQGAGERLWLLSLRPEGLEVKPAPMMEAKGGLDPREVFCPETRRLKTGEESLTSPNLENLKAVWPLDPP
The note with it: protein: recombinant; tags: N-terminal GST; dsDNA, one strand shown. Summed up:
as §1

For experiment [13], the target named is T8, ETS2 (Homo sapiens, UniProt P15036 1-469).
T8 sequence: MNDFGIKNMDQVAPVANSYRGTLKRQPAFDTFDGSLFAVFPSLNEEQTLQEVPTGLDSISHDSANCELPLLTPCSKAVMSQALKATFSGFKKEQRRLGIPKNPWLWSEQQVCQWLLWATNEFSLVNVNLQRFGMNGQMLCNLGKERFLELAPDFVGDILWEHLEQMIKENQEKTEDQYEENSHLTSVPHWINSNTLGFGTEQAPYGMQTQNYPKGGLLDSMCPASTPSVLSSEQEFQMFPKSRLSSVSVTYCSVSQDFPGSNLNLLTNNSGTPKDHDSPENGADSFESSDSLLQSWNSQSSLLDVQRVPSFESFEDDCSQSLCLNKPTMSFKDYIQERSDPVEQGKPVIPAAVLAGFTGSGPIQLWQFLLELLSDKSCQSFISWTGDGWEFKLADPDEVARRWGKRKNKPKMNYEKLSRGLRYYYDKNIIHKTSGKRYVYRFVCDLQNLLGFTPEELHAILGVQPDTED
The following applies: protein: recombinant; tags: N-terminal GST; dsDNA, one strand shown. In outline:
as §1

Experiment [14] addresses T9, SPDEF (Homo sapiens, UniProt O95238 1-335).
T9 sequence: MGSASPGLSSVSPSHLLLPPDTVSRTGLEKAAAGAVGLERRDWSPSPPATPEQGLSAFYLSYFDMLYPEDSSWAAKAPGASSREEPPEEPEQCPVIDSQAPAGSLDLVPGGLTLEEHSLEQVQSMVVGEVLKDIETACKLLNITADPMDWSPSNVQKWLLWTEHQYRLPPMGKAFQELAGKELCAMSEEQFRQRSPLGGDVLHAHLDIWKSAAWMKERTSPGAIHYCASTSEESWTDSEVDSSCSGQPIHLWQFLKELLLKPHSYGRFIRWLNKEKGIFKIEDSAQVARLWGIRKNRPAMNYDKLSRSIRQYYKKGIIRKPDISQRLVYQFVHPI
The note with it: protein: recombinant; tags: N-terminal GST; dsDNA, one strand shown. In outline:
as §1

Experiment [15] concerns the target T10, ETV7 (Homo sapiens, UniProt Q9Y603 1-341).
T10 sequence: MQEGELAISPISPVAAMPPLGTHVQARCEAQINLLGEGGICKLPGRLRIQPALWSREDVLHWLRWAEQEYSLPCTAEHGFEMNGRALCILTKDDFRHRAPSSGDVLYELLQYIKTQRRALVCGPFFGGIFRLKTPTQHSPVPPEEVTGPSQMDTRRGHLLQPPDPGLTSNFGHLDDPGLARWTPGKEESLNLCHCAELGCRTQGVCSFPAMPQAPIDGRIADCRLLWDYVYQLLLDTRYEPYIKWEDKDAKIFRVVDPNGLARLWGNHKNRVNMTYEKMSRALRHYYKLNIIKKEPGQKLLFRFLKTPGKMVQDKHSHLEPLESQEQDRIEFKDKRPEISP
The following applies: protein: recombinant; tags: N-terminal GST; dsDNA, one strand shown. In outline: as §1

The target in experiment [16] is T11, ELF5 (Homo sapiens, UniProt Q9UKW6-2 1-255).
T11 sequence: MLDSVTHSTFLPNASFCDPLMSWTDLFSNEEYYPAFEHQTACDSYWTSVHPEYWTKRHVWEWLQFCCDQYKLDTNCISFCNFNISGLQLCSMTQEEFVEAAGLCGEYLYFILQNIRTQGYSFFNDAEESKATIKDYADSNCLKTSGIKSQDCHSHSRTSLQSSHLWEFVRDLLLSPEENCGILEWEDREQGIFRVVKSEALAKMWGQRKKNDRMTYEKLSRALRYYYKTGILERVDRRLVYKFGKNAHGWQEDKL
The note with it: protein: recombinant; tags: N-terminal GST; dsDNA, one strand shown. In outline:
as §1

Experiment [17] has as its target T12, ETV3 (Homo sapiens, UniProt P41162-2 1-143).
T12 sequence: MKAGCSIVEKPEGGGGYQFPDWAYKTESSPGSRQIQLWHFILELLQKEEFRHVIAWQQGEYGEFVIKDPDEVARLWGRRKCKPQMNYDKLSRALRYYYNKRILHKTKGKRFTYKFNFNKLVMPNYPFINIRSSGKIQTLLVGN
The following applies: protein: recombinant; tags: N-terminal GST; dsDNA, one strand shown. Summed up: as §1

Experiment [18] addresses ETV6 (Homo sapiens, UniProt P41212 1-452). The note with it: protein: recombinant; tags: N-terminal GST; dsDNA, one strand shown. In outline:
as §1

Chain of ELF4 (Q99607 whole entry): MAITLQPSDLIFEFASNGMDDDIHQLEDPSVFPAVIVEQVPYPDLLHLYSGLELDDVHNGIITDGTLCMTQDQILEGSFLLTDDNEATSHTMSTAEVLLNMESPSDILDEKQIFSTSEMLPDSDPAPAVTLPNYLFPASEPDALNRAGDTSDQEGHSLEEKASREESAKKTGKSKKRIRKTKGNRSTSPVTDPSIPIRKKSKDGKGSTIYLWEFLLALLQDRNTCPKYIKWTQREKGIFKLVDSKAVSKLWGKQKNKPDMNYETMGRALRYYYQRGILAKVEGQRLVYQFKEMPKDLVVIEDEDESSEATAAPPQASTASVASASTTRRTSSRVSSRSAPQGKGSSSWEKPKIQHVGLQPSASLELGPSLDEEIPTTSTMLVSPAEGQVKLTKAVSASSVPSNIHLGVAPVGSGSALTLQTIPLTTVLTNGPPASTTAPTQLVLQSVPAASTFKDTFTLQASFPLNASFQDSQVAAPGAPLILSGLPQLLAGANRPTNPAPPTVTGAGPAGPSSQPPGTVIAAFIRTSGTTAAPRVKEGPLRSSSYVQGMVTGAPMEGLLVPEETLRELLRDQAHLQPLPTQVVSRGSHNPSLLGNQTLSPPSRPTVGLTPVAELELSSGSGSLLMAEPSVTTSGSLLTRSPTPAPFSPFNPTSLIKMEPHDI
Chain of HSF1 (Q00613 whole entry): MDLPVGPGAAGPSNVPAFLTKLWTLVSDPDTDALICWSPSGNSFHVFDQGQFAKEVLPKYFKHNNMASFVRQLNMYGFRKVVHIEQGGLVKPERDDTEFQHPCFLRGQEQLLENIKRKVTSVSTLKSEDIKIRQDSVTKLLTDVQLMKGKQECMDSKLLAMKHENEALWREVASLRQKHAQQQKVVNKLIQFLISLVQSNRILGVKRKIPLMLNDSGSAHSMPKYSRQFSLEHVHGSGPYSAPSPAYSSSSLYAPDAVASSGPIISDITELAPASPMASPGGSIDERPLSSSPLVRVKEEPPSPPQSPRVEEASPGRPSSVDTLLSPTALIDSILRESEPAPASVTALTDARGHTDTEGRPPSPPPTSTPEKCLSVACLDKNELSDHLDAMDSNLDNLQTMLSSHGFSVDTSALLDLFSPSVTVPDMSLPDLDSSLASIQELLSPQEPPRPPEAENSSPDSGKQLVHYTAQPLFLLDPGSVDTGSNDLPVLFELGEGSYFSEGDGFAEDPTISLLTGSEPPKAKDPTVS
Chain of ETV5 (P41161 whole entry): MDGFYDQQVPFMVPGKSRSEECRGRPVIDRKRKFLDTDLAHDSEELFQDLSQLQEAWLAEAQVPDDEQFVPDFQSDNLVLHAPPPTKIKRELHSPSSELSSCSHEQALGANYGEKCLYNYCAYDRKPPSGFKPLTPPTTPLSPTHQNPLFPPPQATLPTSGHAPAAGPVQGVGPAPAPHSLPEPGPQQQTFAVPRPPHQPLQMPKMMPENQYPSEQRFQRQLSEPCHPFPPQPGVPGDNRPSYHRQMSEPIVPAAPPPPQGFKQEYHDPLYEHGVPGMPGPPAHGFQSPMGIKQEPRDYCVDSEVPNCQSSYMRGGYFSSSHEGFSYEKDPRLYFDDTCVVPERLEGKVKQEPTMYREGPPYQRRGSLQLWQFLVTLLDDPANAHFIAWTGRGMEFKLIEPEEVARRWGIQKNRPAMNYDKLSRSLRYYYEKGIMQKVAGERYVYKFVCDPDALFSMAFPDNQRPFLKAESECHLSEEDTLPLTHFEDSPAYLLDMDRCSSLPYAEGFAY
Chain of ETV1 (P50549 whole entry): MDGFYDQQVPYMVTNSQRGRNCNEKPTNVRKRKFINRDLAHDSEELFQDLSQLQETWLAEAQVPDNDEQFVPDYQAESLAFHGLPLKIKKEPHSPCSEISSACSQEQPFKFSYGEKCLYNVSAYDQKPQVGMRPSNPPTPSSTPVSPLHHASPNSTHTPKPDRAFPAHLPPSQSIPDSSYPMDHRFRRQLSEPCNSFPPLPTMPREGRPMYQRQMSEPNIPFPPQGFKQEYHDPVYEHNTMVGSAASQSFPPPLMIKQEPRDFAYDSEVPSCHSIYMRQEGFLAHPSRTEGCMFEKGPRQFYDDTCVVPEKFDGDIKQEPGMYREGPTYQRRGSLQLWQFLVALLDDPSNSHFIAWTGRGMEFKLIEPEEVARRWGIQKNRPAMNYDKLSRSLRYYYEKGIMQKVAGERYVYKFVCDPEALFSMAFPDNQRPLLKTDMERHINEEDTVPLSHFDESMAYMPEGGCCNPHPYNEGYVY
Chain of ETV6 (P41212 whole entry): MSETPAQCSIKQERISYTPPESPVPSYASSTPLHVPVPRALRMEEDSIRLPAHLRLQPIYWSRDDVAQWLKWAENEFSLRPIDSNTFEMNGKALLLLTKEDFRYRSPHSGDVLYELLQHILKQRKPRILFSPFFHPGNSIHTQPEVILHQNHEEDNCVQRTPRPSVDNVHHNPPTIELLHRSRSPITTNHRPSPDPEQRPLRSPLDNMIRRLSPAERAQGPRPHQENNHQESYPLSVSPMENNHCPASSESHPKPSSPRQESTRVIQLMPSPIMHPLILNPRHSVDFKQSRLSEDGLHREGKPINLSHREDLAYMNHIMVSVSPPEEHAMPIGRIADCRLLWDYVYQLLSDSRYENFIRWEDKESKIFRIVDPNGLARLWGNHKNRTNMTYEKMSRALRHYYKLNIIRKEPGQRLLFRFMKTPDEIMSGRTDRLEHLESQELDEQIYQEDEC

Turning to CTTCGT, the binding signal was 1.33 fold enrichment (6-mer frequency, TF over GST control) in experiment [1]; 1.33 fold enrichment (6-mer frequency, TF over GST control) in [2]; 1.31 fold enrichment (6-mer frequency, TF over GST control) in [3]; 1.4 fold enrichment (6-mer frequency, TF over GST control) in experiment [4]; 1.29 fold enrichment (6-mer frequency, TF over GST control) in experiment [5]; 1.39 fold enrichment (6-mer frequency, TF over GST control) in experiment [6]. Further, the binding signal is 1.41 fold enrichment (6-mer frequency, TF over GST control) in [7]; 1.41 fold enrichment (6-mer frequency, TF over GST control) in experiment [8]; 1.22 fold enrichment (6-mer frequency, TF over GST control) in experiment [9]; 1.32 fold enrichment (6-mer frequency, TF over GST control) in [10]; 1.4 fold enrichment (6-mer frequency, TF over GST control) in [11]; 1.32 fold enrichment (6-mer frequency, TF over GST control) in experiment [12]. Moreover, the binding signal in experiment [13] is 1.34 fold enrichment (6-mer frequency, TF over GST control); in [14], 1.25 fold enrichment (6-mer frequency, TF over GST control); in experiment [15] it was 1.4 fold enrichment (6-mer frequency, TF over GST control); in experiment [16], 1.3 fold enrichment (6-mer frequency, TF over GST control); in [17] it was 1.31 fold enrichment (6-mer frequency, TF over GST control); in experiment [18] it was 1.31 fold enrichment (6-mer frequency, TF over GST control).
